# From article PMC7862700, “An all-to-all approach to the identification of sequence-specific readers for epigenetic DNA modifications on cytosine”
# How the values were obtained:
# Assay in all cases: DAPPL (digital affinity profiling via proximity ligation, sequencing); 10 mM Tris-HCl pH 7.5, 50 mM NaCl, 1 mM DTT, 4% glycerol, room temperature, 30 min; GST-TFs on glutathione beads, 16-mer random dsDNA library, 0.1% formaldehyde crosslink after washing; high values mean tight binding
# FLI1 = biological target: T1, FLI1 (Homo sapiens, UniProt Q01543 1-452); conditions: protein: recombinant; tags: N-terminal GST; dsDNA, one strand shown
# T1 sequence: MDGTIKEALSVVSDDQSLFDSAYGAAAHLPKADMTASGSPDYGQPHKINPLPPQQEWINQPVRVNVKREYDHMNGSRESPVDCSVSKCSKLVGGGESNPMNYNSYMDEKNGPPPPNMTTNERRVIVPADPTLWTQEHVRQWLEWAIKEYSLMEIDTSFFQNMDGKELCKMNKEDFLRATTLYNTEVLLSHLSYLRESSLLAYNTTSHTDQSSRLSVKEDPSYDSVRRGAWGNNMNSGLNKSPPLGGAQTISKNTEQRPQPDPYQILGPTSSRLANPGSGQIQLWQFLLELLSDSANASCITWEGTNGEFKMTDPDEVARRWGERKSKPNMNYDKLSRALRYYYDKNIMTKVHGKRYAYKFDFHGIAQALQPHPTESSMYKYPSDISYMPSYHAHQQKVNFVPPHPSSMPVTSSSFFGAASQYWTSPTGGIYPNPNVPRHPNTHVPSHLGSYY
# Method in brief: (§1)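 Beads coated with glutathione captured GST-fused human transcription factors that had been expressed in yeast, and the factors were then given DNA barcodes and pooled with a tag-only sample. The pools were incubated with 200 nmole of a random double-stranded 16-mer DNA library in Tris/NaCl/DTT/glycerol buffer for 30 min at room temperature, washed, crosslinked with 0.1% formaldehyde and proximity-ligated with BsaI/T4 ligase at 37 °C for 1 h. PCR amplification and Illumina NextSeq500 sequencing came last. Binding signal is each hexamer's read frequency for a factor divided by its frequency for the tag-only sample.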
# ELK1 = biological target: T2, ELK1 (Homo sapiens, UniProt P19419 1-428); conditions: protein: recombinant; tags: N-terminal GST; dsDNA, one strand shown
# T2 sequence: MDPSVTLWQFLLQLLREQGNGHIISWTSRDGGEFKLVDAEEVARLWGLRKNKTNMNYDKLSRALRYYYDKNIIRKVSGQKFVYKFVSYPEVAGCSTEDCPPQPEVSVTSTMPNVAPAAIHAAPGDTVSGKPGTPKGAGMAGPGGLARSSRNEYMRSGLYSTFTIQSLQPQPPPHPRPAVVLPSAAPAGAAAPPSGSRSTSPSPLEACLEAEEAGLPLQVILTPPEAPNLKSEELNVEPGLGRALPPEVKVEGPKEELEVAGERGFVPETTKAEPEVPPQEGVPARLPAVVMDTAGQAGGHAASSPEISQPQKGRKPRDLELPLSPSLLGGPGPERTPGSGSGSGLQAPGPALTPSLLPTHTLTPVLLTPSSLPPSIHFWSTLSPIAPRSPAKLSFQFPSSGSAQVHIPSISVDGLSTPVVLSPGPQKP
# Method in brief: as §1
# GABPA = biological target: T3, GABPA (Homo sapiens, UniProt Q06546 1-454); conditions: protein: recombinant; tags: N-terminal GST; dsDNA, one strand shown
# T3 sequence: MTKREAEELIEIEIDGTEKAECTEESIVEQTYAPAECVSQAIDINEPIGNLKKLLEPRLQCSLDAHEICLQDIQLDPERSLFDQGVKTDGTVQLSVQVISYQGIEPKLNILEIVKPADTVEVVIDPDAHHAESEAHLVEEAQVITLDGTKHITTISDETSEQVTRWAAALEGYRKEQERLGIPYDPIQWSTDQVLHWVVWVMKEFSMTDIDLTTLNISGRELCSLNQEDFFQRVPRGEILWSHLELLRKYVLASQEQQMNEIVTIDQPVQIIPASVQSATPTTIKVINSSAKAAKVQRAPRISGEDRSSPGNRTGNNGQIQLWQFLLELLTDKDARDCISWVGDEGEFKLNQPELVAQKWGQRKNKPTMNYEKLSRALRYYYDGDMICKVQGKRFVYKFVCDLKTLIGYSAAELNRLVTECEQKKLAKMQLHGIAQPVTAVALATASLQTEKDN
# Method in brief: as §1
# ERG = biological target: T4, ERG (Homo sapiens, UniProt P11308 1-479); conditions: protein: recombinant; tags: N-terminal GST; dsDNA, one strand shown
# T4 sequence: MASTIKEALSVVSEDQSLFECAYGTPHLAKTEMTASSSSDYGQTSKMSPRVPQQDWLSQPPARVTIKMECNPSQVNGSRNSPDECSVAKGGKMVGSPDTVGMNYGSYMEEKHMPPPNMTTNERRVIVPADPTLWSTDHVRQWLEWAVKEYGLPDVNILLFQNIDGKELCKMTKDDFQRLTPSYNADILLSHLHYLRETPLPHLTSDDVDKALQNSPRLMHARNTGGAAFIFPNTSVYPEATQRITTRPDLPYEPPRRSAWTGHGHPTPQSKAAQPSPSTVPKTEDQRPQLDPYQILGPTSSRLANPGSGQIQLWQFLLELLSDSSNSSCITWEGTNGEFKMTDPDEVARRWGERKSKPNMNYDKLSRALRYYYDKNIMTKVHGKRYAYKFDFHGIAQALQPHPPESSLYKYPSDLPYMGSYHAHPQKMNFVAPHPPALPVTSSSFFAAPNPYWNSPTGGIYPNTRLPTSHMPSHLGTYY
# Method in brief: as §1
# ELF1 = ELF1 (Homo sapiens, UniProt P32519 1-619); conditions: protein: recombinant; tags: N-terminal GST; dsDNA, one strand shown
# Method in brief: as §1
# EHF = biological target: T5, EHF (Homo sapiens, UniProt Q9NZC4 1-300); conditions: protein: recombinant; tags: N-terminal GST; dsDNA, one strand shown
# T5 sequence: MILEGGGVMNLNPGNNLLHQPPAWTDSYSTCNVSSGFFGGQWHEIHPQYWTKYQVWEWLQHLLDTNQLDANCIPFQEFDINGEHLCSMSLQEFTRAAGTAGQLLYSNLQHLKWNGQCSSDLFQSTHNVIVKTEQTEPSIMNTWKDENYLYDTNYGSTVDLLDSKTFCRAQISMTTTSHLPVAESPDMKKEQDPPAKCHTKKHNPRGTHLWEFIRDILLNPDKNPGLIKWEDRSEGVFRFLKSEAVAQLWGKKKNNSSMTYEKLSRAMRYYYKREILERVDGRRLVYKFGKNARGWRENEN
# Method in brief: as §1
# SPI1 = SPI1 (Homo sapiens, UniProt P17947 1-270); conditions: protein: recombinant; tags: N-terminal GST; dsDNA, one strand shown
# Method in brief: as §1
# SPIB = SPIB (Homo sapiens, UniProt Q01892 1-262); conditions: protein: recombinant; tags: N-terminal GST; dsDNA, one strand shown
# Method in brief: as §1
# ELK3 = biological target: T6, ELK3 (Homo sapiens, UniProt P41970 1-407); conditions: protein: recombinant; tags: N-terminal GST; dsDNA, one strand shown
# T6 sequence: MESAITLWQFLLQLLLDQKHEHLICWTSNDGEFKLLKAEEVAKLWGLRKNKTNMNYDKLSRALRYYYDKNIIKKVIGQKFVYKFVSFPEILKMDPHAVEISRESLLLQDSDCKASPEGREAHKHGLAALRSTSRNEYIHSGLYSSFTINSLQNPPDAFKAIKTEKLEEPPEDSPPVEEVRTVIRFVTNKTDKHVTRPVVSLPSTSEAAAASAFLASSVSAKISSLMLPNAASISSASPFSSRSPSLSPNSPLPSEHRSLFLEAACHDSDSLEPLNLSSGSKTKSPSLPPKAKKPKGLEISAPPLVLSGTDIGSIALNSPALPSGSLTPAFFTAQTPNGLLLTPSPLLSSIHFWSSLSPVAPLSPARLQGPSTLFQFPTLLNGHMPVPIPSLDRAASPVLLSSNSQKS
# Method in brief: as §1
# FEV = biological target: T7, FEV (Homo sapiens, UniProt Q99581 1-238); conditions: protein: recombinant; tags: N-terminal GST; dsDNA, one strand shown
# T7 sequence: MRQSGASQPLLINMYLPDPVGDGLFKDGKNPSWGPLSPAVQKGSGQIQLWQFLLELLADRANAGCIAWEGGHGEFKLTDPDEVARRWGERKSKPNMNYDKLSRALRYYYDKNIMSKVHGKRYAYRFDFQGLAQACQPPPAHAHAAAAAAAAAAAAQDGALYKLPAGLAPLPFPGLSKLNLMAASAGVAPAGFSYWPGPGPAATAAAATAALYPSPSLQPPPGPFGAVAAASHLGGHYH
# Method in brief: as §1
# ETV5 = ETV5 (Homo sapiens, UniProt P41161 1-510); conditions: protein: recombinant; tags: N-terminal GST; dsDNA, one strand shown
# Method in brief: as §1
# HSF1 = HSF1 (Homo sapiens, UniProt Q00613 1-529); conditions: protein: recombinant; tags: N-terminal GST; chain copies: 3; dsDNA, one strand shown
# Method in brief: as §1
# SPIC = biological target: T8, SPIC (Homo sapiens, UniProt Q8N5J4 1-248); conditions: protein: recombinant; tags: N-terminal GST; dsDNA, one strand shown
# T8 sequence: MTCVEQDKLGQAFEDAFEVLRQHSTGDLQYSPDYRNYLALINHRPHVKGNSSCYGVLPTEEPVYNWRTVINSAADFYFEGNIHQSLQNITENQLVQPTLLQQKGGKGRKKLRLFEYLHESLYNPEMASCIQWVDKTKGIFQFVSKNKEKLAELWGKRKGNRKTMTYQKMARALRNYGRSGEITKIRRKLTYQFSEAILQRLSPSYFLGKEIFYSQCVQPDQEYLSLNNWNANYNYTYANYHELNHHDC
# Method in brief: as §1
# ELF4 = ELF4 (Homo sapiens, UniProt Q99607 1-663); conditions: protein: recombinant; tags: N-terminal GST; dsDNA, one strand shown
# Method in brief: as §1
# ELK4 = biological target: T9, ELK4 (Homo sapiens, UniProt P28324-2 1-405); conditions: protein: recombinant; tags: N-terminal GST; dsDNA, one strand shown
# T9 sequence: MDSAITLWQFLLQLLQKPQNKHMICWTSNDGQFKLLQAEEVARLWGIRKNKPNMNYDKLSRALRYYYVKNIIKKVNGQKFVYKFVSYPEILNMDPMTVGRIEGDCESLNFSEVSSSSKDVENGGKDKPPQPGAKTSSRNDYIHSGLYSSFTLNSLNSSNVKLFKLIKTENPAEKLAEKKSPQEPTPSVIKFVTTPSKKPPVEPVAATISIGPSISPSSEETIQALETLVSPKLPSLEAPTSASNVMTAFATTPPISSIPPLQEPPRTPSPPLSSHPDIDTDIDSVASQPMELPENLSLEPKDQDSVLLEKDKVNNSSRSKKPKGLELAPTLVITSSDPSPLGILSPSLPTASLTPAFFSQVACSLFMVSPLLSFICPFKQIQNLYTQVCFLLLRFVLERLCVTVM
# Method in brief: as §1
# ETV2 = biological target: T10, ETV2 (Homo sapiens, UniProt O00321 1-342); conditions: protein: recombinant; tags: N-terminal GST; dsDNA, one strand shown
# T10 sequence: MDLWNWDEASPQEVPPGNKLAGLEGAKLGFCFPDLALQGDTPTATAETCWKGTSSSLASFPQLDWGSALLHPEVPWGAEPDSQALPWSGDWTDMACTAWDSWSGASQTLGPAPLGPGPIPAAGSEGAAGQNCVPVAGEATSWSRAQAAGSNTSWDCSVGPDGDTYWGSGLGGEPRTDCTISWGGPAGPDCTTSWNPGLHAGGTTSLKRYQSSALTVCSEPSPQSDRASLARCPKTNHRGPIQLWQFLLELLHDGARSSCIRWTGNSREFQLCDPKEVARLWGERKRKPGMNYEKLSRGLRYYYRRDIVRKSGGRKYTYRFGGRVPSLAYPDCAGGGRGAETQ
# Method in brief: as §1
# ELF3 = biological target: T11, ELF3 (Homo sapiens, UniProt P78545 1-371); conditions: protein: recombinant; tags: N-terminal GST; dsDNA, one strand shown
# T11 sequence: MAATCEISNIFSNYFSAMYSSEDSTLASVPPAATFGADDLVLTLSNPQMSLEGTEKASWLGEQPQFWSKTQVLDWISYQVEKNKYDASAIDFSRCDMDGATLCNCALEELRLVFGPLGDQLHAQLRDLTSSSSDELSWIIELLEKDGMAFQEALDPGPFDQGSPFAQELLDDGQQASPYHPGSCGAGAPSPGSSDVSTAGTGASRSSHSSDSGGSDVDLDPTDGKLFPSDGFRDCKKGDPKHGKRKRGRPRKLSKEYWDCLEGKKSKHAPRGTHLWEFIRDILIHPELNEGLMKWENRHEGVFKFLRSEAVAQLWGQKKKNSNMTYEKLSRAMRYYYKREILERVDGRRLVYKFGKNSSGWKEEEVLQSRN
# Method in brief: as §1
# CRX = CRX (Homo sapiens, UniProt O43186 1-299); conditions: protein: recombinant; tags: N-terminal GST; dsDNA, one strand shown
# Method in brief: as §1
# ETV1 = ETV1 (Homo sapiens, UniProt P50549 1-477); conditions: protein: recombinant; tags: N-terminal GST; dsDNA, one strand shown
# Method in brief: as §1
# Sequence of ELF1 (P32519 whole entry): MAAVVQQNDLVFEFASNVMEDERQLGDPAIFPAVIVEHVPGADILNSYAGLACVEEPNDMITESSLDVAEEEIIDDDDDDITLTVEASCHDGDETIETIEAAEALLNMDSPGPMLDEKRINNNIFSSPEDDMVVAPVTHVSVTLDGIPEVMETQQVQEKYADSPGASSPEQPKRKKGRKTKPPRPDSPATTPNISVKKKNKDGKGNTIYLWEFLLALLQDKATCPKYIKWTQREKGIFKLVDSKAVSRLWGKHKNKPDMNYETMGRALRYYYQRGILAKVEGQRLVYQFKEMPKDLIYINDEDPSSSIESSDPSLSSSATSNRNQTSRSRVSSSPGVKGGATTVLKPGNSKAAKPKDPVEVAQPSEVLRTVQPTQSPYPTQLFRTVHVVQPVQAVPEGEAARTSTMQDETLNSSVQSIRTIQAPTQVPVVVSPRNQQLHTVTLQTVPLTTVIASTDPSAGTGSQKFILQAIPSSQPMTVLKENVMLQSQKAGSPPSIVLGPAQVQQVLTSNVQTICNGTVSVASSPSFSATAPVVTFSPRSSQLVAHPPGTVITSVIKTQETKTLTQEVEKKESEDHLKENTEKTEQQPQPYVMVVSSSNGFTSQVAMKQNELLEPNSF
# Sequence of ETV5 (P41161 whole entry): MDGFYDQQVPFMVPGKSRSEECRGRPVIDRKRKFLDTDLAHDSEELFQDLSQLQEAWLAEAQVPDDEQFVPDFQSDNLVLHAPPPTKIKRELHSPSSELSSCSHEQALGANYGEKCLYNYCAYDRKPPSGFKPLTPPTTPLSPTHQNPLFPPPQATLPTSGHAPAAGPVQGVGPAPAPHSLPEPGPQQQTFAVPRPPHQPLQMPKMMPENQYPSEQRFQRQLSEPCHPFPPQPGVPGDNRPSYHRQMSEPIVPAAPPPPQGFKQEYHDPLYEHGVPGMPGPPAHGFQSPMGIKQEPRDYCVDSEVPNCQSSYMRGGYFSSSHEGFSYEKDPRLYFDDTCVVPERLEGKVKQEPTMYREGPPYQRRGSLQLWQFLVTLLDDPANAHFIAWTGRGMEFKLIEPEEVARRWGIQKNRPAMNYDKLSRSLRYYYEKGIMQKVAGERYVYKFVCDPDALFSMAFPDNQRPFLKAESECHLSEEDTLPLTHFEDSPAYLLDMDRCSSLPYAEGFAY
# Sequence of HSF1 (Q00613 whole entry): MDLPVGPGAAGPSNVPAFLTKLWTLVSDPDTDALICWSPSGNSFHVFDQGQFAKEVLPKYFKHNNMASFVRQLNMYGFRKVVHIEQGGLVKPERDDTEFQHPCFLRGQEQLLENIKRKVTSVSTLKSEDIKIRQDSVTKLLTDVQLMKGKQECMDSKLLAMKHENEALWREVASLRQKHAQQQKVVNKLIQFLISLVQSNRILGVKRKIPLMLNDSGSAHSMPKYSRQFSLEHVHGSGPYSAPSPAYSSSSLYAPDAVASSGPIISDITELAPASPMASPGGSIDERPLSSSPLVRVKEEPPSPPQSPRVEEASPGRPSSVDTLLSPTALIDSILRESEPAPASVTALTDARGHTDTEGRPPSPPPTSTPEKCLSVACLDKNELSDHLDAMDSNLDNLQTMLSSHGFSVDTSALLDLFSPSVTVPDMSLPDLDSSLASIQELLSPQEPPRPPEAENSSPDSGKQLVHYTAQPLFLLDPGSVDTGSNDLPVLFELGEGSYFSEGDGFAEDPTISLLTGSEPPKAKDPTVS
# Sequence of SPIB (Q01892 whole entry): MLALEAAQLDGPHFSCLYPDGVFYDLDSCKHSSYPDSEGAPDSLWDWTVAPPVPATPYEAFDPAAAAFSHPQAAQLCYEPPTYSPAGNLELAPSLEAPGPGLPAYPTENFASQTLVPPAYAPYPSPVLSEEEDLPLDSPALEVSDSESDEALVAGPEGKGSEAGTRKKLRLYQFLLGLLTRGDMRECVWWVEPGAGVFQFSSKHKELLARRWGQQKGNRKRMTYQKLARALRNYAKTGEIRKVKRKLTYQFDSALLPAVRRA
# Sequence of ELF4 (Q99607 whole entry): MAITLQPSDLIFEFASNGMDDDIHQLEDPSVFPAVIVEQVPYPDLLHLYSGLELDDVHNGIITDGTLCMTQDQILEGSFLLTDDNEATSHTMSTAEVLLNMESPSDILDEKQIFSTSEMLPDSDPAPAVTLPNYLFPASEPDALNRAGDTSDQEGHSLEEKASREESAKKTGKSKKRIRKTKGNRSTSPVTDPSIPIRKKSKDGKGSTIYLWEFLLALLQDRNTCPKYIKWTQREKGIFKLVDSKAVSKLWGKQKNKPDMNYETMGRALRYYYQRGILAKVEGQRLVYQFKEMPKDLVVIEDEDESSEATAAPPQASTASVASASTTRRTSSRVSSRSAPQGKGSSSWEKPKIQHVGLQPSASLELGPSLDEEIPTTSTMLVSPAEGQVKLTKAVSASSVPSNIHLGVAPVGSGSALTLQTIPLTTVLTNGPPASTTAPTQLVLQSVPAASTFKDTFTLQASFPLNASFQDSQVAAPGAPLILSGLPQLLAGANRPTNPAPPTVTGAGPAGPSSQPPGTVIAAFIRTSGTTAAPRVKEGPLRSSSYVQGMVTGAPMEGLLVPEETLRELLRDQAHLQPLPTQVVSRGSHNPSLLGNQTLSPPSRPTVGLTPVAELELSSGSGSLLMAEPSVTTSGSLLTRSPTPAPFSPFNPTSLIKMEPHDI
# Sequence of CRX (O43186 whole entry): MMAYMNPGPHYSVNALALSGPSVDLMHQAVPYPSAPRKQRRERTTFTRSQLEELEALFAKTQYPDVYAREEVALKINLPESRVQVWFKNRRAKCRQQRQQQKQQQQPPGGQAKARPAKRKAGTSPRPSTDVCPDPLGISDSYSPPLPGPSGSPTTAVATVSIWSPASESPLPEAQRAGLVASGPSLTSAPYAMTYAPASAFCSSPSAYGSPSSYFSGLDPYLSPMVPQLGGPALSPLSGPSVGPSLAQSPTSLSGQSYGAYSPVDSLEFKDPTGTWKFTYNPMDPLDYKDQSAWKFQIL
# Sequence of ETV1 (P50549 whole entry): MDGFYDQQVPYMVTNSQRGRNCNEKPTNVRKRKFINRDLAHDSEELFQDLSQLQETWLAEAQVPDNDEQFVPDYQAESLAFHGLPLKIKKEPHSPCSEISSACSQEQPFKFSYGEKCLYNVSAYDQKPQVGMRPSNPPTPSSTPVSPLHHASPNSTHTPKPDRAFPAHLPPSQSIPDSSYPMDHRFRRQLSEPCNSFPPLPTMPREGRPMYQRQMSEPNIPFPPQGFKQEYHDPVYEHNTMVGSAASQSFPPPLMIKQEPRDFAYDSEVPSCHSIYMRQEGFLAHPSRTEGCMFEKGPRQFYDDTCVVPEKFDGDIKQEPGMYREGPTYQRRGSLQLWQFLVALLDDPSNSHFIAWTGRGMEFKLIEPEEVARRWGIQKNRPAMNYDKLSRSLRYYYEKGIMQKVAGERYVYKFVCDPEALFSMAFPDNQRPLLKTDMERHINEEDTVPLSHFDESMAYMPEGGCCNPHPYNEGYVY
sequence,measurement,setting,value
AAGTAT,binding signal,FLI1,"1.44 fold enrichment (6-mer frequency, TF over GST control)"
same,binding signal,ELK1,"1.4 fold enrichment (6-mer frequency, TF over GST control)"
same,binding signal,GABPA,"1.4 fold enrichment (6-mer frequency, TF over GST control)"
same,binding signal,ERG,"1.42 fold enrichment (6-mer frequency, TF over GST control)"
same,binding signal,ELF1,"1.36 fold enrichment (6-mer frequency, TF over GST control)"
same,binding signal,EHF,"1.43 fold enrichment (6-mer frequency, TF over GST control)"
same,binding signal,SPI1,"1.36 fold enrichment (6-mer frequency, TF over GST control)"
same,binding signal,SPIB,"1.48 fold enrichment (6-mer frequency, TF over GST control)"
same,binding signal,ELK3,"1.46 fold enrichment (6-mer frequency, TF over GST control)"
same,binding signal,FEV,"1.34 fold enrichment (6-mer frequency, TF over GST control)"
same,binding signal,ETV5,"1.38 fold enrichment (6-mer frequency, TF over GST control)"
same,binding signal,HSF1,"1.38 fold enrichment (6-mer frequency, TF over GST control)"
same,binding signal,SPIC,"1.49 fold enrichment (6-mer frequency, TF over GST control)"
same,binding signal,ELF4,"1.4 fold enrichment (6-mer frequency, TF over GST control)"
same,binding signal,ELK4,"1.31 fold enrichment (6-mer frequency, TF over GST control)"
same,binding signal,ETV2,"1.42 fold enrichment (6-mer frequency, TF over GST control)"
same,binding signal,ELF3,"1.35 fold enrichment (6-mer frequency, TF over GST control)"
same,binding signal,CRX,"1.57 fold enrichment (6-mer frequency, TF over GST control)"
same,binding signal,ETV1,"1.44 fold enrichment (6-mer frequency, TF over GST control)"
